Bioassay records from PubChem.
An excerpt weighted towards active compounds, which were near 12% of everything screened.
Shiga inhibitor – blocks Shiga toxin action in Vero cells; inhibition, % at 38.7 µM; AID 2315; Vero cells, Shiga toxin protein synthesis inhibition reporter; hit rate 9.2% among 290,000; in the data active = inhibition mostly above about 28%, no sharp cut-off; inactive = mostly below about 43%
FMDV antiviral – blocks foot and mouth disease virus; FMDV antiviral cell-based qHTS; Potency, µM (doses to about 57.9 µM), most hits filed as inhibitors; hit rate 1.2% among 410,000; AID 1159524; calls by dose curve; tested in HEK293T cells; note: read-out not given here; nearly all actives have a fitted effect of over 45% in size
Cycloheximide cs – counter-screen for Shiga toxin inhibitors: cycloheximide protein synthesis inhibition. cell reporter, cycloheximide protein synthesis inhibition counterscreen. hit rate 12% among 300,000. max response, %; in the data active = max response mostly above about 13%, no sharp cut-off; inactive = mostly below about 14%; note: read at 38.3 µM for the half of the compounds with a filed dose
Sm TGR inh – inhibitors of Schistosoma mansoni thioredoxin glutathione reductase. purified TGR, DTNB reduction, TNB absorbance 405 nm. Potency, µM (doses to about 114 µM), hits mostly inhibitors. hit rate 3% among 360,000. AID 485364; active = well fitted inhibition curve with a large enough effect; inconclusive = small, poorly fitted or top-dose-only effect; inactive = no such curve, though single readings can be large or run the other way; note: nearly all actives have a fitted effect of over 60% in size
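TGR 20 nM + NADPH 100 uM (dispensed conc.), cpd preinc 15 min RT; start with NADPH (500 uM addition) then DTNB (15 mM addition). Kinetic TNB absorbance, 405 nm filter. Four-parameter Hill fit across titration.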
Large screens that a line does not name were inactive.

O=C(Nc1ccccc1)N1CCc2ccccc2C1	Shiga inhibitor active, Cycloheximide cs 59.6
COc1cc(O)c(C(=O)/C=C/c2ccccc2)c(OC)c1	Shiga inhibitor 69.7, Cycloheximide cs 34.1
Cc1ccc(-c2nc3ccccc3o2)cc1NC(=S)NC(=O)c1cc2ccccc2o1	Shiga inhibitor 84.7, Cycloheximide cs 45.0
Cc1ccc(C)c(Sc2ccc(NC(=O)CCl)cc2)c1	FMDV antiviral 20µM, Sm TGR inh inconclusive
CCOC(=O)c1c(-c2ccc(C)o2)csc1NC(=O)CN(C)CC(=O)Nc1ccc(C)cc1	FMDV antiviral inconclusive, Sm TGR inh inconclusive
CC1(C(=O)N/N=C/c2ccccc2)CC1(Br)Br (stereo not given)	none
c1ccc2[nH]c(SCC3CCCCO3)nc2c1 (stereo not given)	Shiga inhibitor 105, Cycloheximide cs 34
O=C(/C=C/c1ccco1)NC(=S)Nc1ccc(O)c(-c2nc3ccccc3s2)c1	FMDV antiviral inconclusive
Cc1ccc(-n2nc3c(=O)n(CCCC(=O)NC(C)c4ccccc4)nc(C)c3c2C)cc1 (stereo not given)	none (no result: Shiga inhibitor, Cycloheximide cs)
O=C(NCCCn1ccnc1)C(=O)Nc1ccccc1	Cycloheximide cs 16 (no result: Sm TGR inh)
Cc1ccc(C(c2sc3nc(-c4ccco4)nn3c2O)N2CCN(c3ccc(F)cc3)CC2)cc1 (stereo not given)	none (no result: Shiga inhibitor, Cycloheximide cs)
CCCc1ccc(OCc2ccc(C(=O)N/N=C/c3cccnc3)o2)cc1	Shiga inhibitor 109.6, Cycloheximide cs 68.4
CCOc1c(Cl)cc(Cl)cc1CNCCSc1nnnn1C	none (no result: Shiga inhibitor, Cycloheximide cs)
COc1ccccc1/C=C/C(=O)NCC(=O)N1CCC(N(C)C2CCCC2)CC1	none
Nc1ccc2c(c1)C(=O)c1ccccc1C2=O	none (no result: Shiga inhibitor, Cycloheximide cs)
Cc1cc(N2CCC(C(=O)Nc3ccc(F)cc3F)CC2)n2nc(C)c(-c3ccc(Cl)cc3)c2n1	none (no result: Shiga inhibitor, Cycloheximide cs)
O=C(Nc1ccc2c(c1)OCO2)c1ccccn1	Sm TGR inh inconclusive (no result: Shiga inhibitor, Cycloheximide cs)
CC1=C(C)C[C@@]23CCCN2C(=O)CCC[C@H]3C1	none (no result: FMDV antiviral, Sm TGR inh)
COc1ccc(-n2nnnc2C(CCSC)N2CCC(n3c(=O)[nH]c4ccccc43)CC2)cc1 (stereo not given)	none (no result: Shiga inhibitor, Cycloheximide cs, Sm TGR inh)
Cc1occc1C(=O)Nc1nnc(C(F)(F)F)s1	none
CC(C)c1ccc(N2C=Nc3ccc(C(C)C)cc3C2)cc1	Shiga inhibitor 51.6, FMDV antiviral inconclusive, Cycloheximide cs 18.8
Cc1ccnc(NC(=O)CCCc2ccccc2)c1	Shiga inhibitor 74, Cycloheximide cs 58
N.N.O=C(O)C1(C(=O)O)CCC1.[Pt]	none (no result: Shiga inhibitor, Cycloheximide cs, Sm TGR inh)
COc1ccc(CCNc2ncnc3c2nnn3C)cc1	none (no result: Shiga inhibitor, Cycloheximide cs)
COc1cc(Cl)c(C)cc1NC(=O)c1cccc(OC)c1OC	Cycloheximide cs 30 (no result: Sm TGR inh)
Cc1ccc(NC(=O)NC2OC(=O)c3ccccc32)cc1 (stereo not given)	none (no result: Shiga inhibitor, Cycloheximide cs, Sm TGR inh)
CCCOc1ccc(/C=C2\SC(=S)N(CC3CCCO3)C2=O)cc1 (stereo not given)	none
COc1ccc(-c2nnc3n2N(C(C)=O)C(c2ccc(Cl)c(Cl)c2)=C(C(C)=O)S3)cc1	none (no result: Shiga inhibitor, Cycloheximide cs)
O=C(COC(=O)CNC(=O)c1ccccc1F)Nc1cccc(S(=O)(=O)N2CCCCCC2)c1	none
CCCCn1c2c(c(=N)c3ccccc31)CCC2	none
COc1ccc(Br)cc1CNC(=O)c1cc2ccccn2n1	none (no result: Shiga inhibitor, Cycloheximide cs)
Cc1cc(C)c2oc(-c3ccc(C)c(NC(=O)/C=C/c4ccco4)c3)nc2c1	Sm TGR inh 12.6µM (no result: Shiga inhibitor, Cycloheximide cs)
COc1ccc(OC)c(-c2noc(N3CCN(c4cccc(C)c4C)CC3)n2)c1	none (no result: Shiga inhibitor, Cycloheximide cs)
O=C(Cc1cccs1)N/N=C/c1ccco1	none
COC(=O)c1ccc(CSc2nnc(N)s2)cc1	Cycloheximide cs 21
Cc1ccc(-n2c(C)c([N+](=O)[O-])c3ccc(O)cc32)cc1	Sm TGR inh 8.9µM (no result: FMDV antiviral)
O=C(Nc1cccc(NC(=O)c2cccs2)c1)c1cccnc1	none
CC(=O)c1ccc(NC(=O)CCc2nnc3ccc(N4CCC5(CC4)OCCO5)nn23)cc1	Shiga inhibitor 82, Cycloheximide cs 47
O=c1c2ccccc2nnn1COc1ccc(F)cc1Cl	Shiga inhibitor 55.3, Cycloheximide cs 40.6
Cc1ccc(C(=O)Nc2ccc(C(=O)/C=C/c3cccs3)cc2)cc1	Shiga inhibitor 73, Cycloheximide cs 52
CN(C)c1cccc(C(=O)NCC(c2ccco2)N(C)C)c1 (stereo not given)	Shiga inhibitor 75, Cycloheximide cs 37
COC(=O)c1ccc(COc2ccc(F)cc2)o1	Shiga inhibitor 53, Cycloheximide cs 28
Cc1ccc(/C=C/C(=O)O)cc1S(=O)(=O)N(CCO)CCO	Sm TGR inh 22.4µM
Cc1ccc(C=C2C(=O)c3ccccc3C2=O)o1	Cycloheximide cs 37
N/C(=N\OC(=O)CN1C(=O)c2ccccc2C1=O)c1ccc(Cl)cc1	none
COC(=O)c1ccc(Cn2c(=O)cc(C)c3c(C)nn(C)c32)cc1	FMDV antiviral inconclusive (no result: Shiga inhibitor, Cycloheximide cs)
CS/C(=N\S(=O)(=O)c1ccccc1)c1ccccc1	none
N#Cc1ccc(NC(=O)COC(=O)C2=COCCO2)cc1	none
Cc1sc2nc(CN3CCCCC3)nc(Cl)c2c1C	FMDV antiviral inconclusive, Cycloheximide cs 15, Sm TGR inh 50µM
Cc1ccc(N(CCC#N)C(=O)CCl)cc1C	FMDV antiviral 28µM, Sm TGR inh 18µM
Cc1nc2ccc(NS(=O)(=O)c3c(F)cccc3F)cc2s1	none (no result: Shiga inhibitor, Cycloheximide cs, Sm TGR inh)
c1ccc(-c2[nH]ncc2-c2ccnc3ccccc23)nc1	none (no result: Sm TGR inh)
Oc1ccc(Br)cc1C1C=C(c2ccc3c(c2)OCO3)NC(c2cccc(F)c2)N1 (stereo not given)	Cycloheximide cs 34 (no result: FMDV antiviral, Sm TGR inh)
O=C(CSc1ncccc1C(=O)Oc1ccccc1Cl)Nc1ccccc1Cl	Shiga inhibitor 64
Cn1cc(Cl)c(C(=O)Nc2nc3ccc(Cl)cc3s2)n1	Shiga inhibitor 71, Cycloheximide cs 57 (no result: FMDV antiviral)
COc1ccc(CCNC(=O)c2oc(=O)c3ccccc3c2-c2ccccc2)cc1OC	FMDV antiviral inconclusive (no result: Shiga inhibitor, Cycloheximide cs)
N#CC1=C2SCN(C3CCCCC3)CN2C(=O)CC1c1ccc(Cl)cc1 (stereo not given)	Sm TGR inh 7.9µM (no result: Shiga inhibitor, Cycloheximide cs)
COc1ccc(-c2ncncc2-c2ccc(Cl)cc2)c(O)c1	none
O=C(/C=C/c1ccco1)NC(=S)Nc1ccc(C(=O)O)cc1	Shiga inhibitor 51.7, Cycloheximide cs 22.7, Sm TGR inh 7.08µM
Clc1ccc(COc2ccccc2-c2ccnc3ncnn23)cc1	Shiga inhibitor 77, Cycloheximide cs 39
O=C(N=Nc1c(O)[nH]c2ccccc12)c1cccs1	Shiga inhibitor 107, Cycloheximide cs 39
CCOc1ccc2nc(N3CCC(C(=O)NC4CCCCC4)CC3)sc2c1	none
Cc1ccc(C(=O)Nc2cccc(Oc3ccccc3)c2)o1	Cycloheximide cs 30.2
Cc1csc(NC(=O)c2ccc3c(c2)OCO3)n1	Shiga inhibitor 71, Cycloheximide cs 31
O=C(/C=C/c1ccccc1)NC(=S)NNC(=O)c1cnccn1	none
CCOC(=O)c1sc2ncn(CC(=O)Nc3ccc(OC)c(Cl)c3)c(=O)c2c1C	none (no result: Shiga inhibitor, Cycloheximide cs)
O=C(NNC(=S)Nc1ccccc1)c1ccc2ncccc2c1	Shiga inhibitor 56, Cycloheximide cs 37
CN(C)c1ccnc(Oc2ccc(C(C)(C)C)cc2)c1C#N	Shiga inhibitor 72.6, Cycloheximide cs 37.4 (no result: FMDV antiviral)
Cc1ccc2ccc(S(=O)(=O)NCc3ccco3)cc2c1	Sm TGR inh 13µM
CC(C)Nc1oc(-c2cccc3ccccc23)nc1C#N	Shiga inhibitor 84.3, Cycloheximide cs 30.0 (no result: FMDV antiviral)
COC(=O)CSc1[nH]c2ccccc2c1[N+](=O)[O-]	Sm TGR inh 50µM
COC(=O)c1c(NC(=O)Cc2coc3cc(C)ccc23)sc2c1CCC2	FMDV antiviral inconclusive (no result: Shiga inhibitor, Cycloheximide cs)
CC(C)(C)c1cc[n+](C2=C([O-])c3ccccc3C(=O)/C2=N\S(=O)(=O)c2cccs2)cc1	Shiga inhibitor 72.9, FMDV antiviral 8.91µM, Cycloheximide cs 40.6
O=C1C(=O)c2ccc(-c3ccccc3)cc2-c2ccccc21	FMDV antiviral 14.1µM
Cc1cccc(NC(=S)NNC(=O)c2csc3c2CCCC3)c1	Cycloheximide cs 29
